Measured values reported in PubChem BioAssay (NCATS).
Records with an inconclusive call do not appear. Active and inactive are the calls of the source. Unless noted, calls come from the whole dose curve; as a rule, active = well fitted curve in the direction sought with a large enough effect; inconclusive = small, poorly fitted or top-dose-only effect, or another doubt; inactive = no such curve, though single readings can be large; an effect the other way counts as inactive or inconclusive.

What was measured:
[1] = qHTS for differential inhibitors of proliferation of Plasmodium falciparum line HB3 (AID 1886); conditions: Potency: Plasmodium falciparum HB3 proliferation inhibition; series mostly up to 28.7 µM;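 note: parasites grown with compound for 72 h before SYBR Green readout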; note: potency is the fitted concentration of half-maximal effect
[2] = target: Ferritin light chain (Equus caballus) (UniProt P02791); experiment: qHTS Validation Assay for Identification of Novel General Anesthetics (AID 2323); conditions: horse apoferritin, anesthetic-site fluorescent probe displacement; series mostly up to 76.9 µM
Outline: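 Competitive displacement of profluorescent 1-aminoanthracene (1-AMA, 50% saturated solution in PBS) from 10 uM horse-spleen apoferritin. Compounds incubated 10 min at room temperature; fluorescence read at 380 nm excitation/535 nm emission, normalized to free 1-AMA and complex, fitted with four-parameter Hill equation.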

[3] = target: ATP-dependent DNA helicase Q1 (Homo sapiens) (UniProt P46063); experiment: qHTS Validation Assay for Inhibitors of RecQ-Like Dna Helicase 1 (RECQ1) (AID 2353); conditions: recombinant RECQ1 helicase DNA unwinding assay; series mostly up to 25.6 µM
Outline: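 RECQ1T1 50 nM; forked duplex (20 bp + 30-nt ss tails) 200 nM, ATP 2 mM final; pH 8.0, 2 mM MgCl2, 2.5 ug/ml poly(dI-dC); 15 min compound preincubation; discontinuous kinetic read over 2 h at RT.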

[4] = target: RecQ-like DNA helicase BLM (Homo sapiens) (UniProt P54132); experiment: qHTS Validation Assay for Inhibitors of Bloom's syndrome helicase (BLM) (AID 2364); conditions: BLM helicase DNA unwinding, fluorescence, in vitro; series mostly up to 57.1 µM; note: potency is the fitted concentration of half-maximal effect
Outline: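 BLM 50 nM in 25 mM Tris-HCl pH 8.0, 5 mM NaCl, 2 mM MgCl2, 1 mM DTT, 0.01% Tween-20, 2.5 ug/ml poly(dI-dC); 15 min cpd preinc, RT. Start: 200 nM forked DNA + 2 mM ATP (final). TAMRA read, 2 reads 2 h apart.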

[5] = Cytometric Cell-Based qHTS for Inhibitors of the mTORC1 Signaling Pathway in MEF (Tsc2-/-, p53-/-) Cells (AID 2660); conditions: mTORC1 pathway cytometry; series mostly up to 38.3 µM;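 note: Tsc2 and p53 null MEFs carrying empty vector with compound for 24 h; percent of cells above a phospho-rpS6 to PI ratio cutoff in each well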
Outline: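 Cells are plated, treated with compound for 24 hrs at 37 degree Celsius, then fixed, blocked and immunostained for phospho-rpS6 Ser235/236. Propidium iodide counterstain follows. Per-well % positive cells is derived from the PI-normalized phospho-S6 signal.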

[6] = High Content Imaging Cell-Based qHTS for Inhibitors of the mTORC1 Signaling Pathway in MEF (Tsc2-/-, p53-/-) Cells (AID 2666); conditions: series mostly up to 38.3 µM;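 note: percent of cells scored positive for phospho-rpS6 Ser235/236 immunostaining by imaging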
Outline: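 Inhibition of rpS6 phosphorylation is measured by immunofluorescence imaging in empty-vector Tsc2-/-, p53-/- mouse embryonic fibroblasts after 24 hrs compound exposure at 37 degree Celsius. Results are reported as % positive cells per well.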

[7] = High Content Imaging Cell-Based qHTS for Inhibitors of the mTORC1 Signaling Pathway in MEF Cells (AID 2667); conditions: series mostly up to 38.3 µM; note: potency is the fitted concentration of half-maximal effect
Outline: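 Fixed-cell imaging of phospho-S6 (Ser235/236, Alexa-488) after 24 hrs of compound treatment at 37 degree Celsius. Signal was normalized to Hoechst, and thresholds from the highest and lowest wells split cells into % active versus % non-active.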

[8] = Cytometry Cell-Based qHTS for Inhibitors of the mTORC1 Signaling Pathway in MEF cells (AID 2668); conditions: mTORC1 pathway readout; series mostly up to 38.3 µM; note: potency is the fitted concentration of half-maximal effect
Outline: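 WT MEFs (Tsc2-/-, p53-/- stably re-expressing WT Tsc2) in DMEM + 10% FBS received compounds 24 hrs after plating, for 24 hrs at 37 degree Celsius. Fixed cells stained with Alexa-488 anti-phospho-rpS6 Ser235/236 and propidium iodide; laser-scanning cytometry read-out.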

[9] = qHTS Assay for Modulators of Human Peripheral Myelin Protein 22 (PMP22) Expression/Activity (AID 1967; active = well fitted curve in the direction sought with a large enough effect in the signal ratio; the % refers to the signal ratio); conditions: Cell-based PMP22 reporter, dual-color luciferase ratio, mouse Pmp22 promoter in mouse Schwann cells; series mostly up to 115 µM
Outline: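 MSC80 mouse Schwann cells stably carrying Pmp22 promoter–green click beetle luciferase plus EF-alpha–red luciferase control were dosed for 24h at 37 °C. Dual-colour luminescence was filter-overlap corrected; %Activity came from green/red ratio versus untreated cells.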

[10] = qHTS Assay for Identification of Small Molecule Inducers of Hypoxia Response (AID 2120; active = well fitted curve in the direction sought with a large enough effect in the signal ratio, with a control signal flat, not every such curve was filed as active; the % refers to the signal ratio); conditions: hypoxia response reporter cells, beta-lactamase ratio readout; series mostly up to 104 µM
Outline: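 Cell-based qHTS for reporter induction: hypoxia response element controlled beta-lactamase in ME-180 cells. Compounds incubated 17 h at 37 degrees C; activity from blue/green (460/530 nm) ratio, inducers ranked by AC50.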

Measured: Potency

Sequence of ATP-dependent DNA helicase Q1 (Homo sapiens) (P46063 whole entry, looked up): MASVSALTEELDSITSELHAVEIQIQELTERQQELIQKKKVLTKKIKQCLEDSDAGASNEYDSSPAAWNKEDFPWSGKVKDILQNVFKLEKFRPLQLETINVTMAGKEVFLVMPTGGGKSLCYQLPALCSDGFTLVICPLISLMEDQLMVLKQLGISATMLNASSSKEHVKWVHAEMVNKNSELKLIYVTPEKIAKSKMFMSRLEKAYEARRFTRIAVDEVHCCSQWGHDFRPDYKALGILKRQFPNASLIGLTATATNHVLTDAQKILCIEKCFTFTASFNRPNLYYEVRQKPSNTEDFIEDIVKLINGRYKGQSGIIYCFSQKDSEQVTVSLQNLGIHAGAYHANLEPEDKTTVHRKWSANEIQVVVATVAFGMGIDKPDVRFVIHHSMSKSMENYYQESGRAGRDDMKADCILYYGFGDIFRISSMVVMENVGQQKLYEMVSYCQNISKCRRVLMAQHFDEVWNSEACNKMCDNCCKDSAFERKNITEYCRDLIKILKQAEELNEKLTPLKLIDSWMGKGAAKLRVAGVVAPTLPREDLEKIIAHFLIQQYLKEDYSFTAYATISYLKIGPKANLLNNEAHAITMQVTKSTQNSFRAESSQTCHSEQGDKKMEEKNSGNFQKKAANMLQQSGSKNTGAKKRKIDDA
Sequence of Ferritin light chain (Equus caballus) (P02791 2-175 limits assumed): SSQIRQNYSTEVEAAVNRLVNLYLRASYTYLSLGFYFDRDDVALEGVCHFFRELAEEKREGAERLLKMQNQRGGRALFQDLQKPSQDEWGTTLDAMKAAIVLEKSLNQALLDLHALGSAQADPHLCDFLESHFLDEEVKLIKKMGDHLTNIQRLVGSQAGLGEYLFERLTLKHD
Sequence of RecQ-like DNA helicase BLM (Homo sapiens) (P54132 whole entry, looked up): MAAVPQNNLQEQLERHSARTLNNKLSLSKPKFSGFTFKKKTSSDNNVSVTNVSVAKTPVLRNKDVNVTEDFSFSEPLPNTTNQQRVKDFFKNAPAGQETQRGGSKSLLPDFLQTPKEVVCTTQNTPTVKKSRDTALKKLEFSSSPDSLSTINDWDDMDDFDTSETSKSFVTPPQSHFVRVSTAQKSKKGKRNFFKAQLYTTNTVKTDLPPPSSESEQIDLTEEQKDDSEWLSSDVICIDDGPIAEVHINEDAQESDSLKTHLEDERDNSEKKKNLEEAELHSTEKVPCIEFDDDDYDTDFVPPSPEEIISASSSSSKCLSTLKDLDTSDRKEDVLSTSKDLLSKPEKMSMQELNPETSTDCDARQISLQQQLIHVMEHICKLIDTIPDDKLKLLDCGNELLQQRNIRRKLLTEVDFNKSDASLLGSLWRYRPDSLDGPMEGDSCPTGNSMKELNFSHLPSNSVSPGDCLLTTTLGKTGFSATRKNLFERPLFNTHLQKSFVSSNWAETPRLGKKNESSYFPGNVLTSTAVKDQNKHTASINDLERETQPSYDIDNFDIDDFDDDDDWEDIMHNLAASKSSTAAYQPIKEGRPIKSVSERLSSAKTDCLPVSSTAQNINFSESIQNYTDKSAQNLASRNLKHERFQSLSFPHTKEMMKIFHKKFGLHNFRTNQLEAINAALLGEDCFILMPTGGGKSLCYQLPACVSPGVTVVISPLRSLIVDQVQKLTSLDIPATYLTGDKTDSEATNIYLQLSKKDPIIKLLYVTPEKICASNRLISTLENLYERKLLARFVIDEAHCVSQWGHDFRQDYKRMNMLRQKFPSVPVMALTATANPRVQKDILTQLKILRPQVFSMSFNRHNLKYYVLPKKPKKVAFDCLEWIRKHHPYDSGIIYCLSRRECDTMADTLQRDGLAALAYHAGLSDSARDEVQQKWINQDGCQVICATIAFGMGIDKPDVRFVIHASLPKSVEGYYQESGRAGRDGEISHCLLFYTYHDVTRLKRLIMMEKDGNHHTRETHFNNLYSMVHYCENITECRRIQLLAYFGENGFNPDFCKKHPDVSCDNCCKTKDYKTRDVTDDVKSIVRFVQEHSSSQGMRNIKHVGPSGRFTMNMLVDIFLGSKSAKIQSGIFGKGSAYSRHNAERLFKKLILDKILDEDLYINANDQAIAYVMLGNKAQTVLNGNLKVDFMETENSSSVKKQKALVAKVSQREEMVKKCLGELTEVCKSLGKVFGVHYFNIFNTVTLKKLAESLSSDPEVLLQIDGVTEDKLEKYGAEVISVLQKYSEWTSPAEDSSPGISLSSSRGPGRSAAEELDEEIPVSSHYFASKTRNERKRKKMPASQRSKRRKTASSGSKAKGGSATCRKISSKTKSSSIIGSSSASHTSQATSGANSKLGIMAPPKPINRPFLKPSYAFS

CCCN1CCC[C@@H]2Cc3nc(N)ncc3C[C@H]21
not listed: [9] | [10]
inactive: all other assays above

OCCN1CCN(CCCN2c3ccccc3Sc3ccc(C(F)(F)F)cc32)CC1
active: [1] 4.47 µM
inactive: [2]

CN(C)CCC=C1c2ccccc2CCc2ccccc21
active: [1] 14.1 µM

Cc1ccc(S(=O)(=O)N[C@@H](CCCCN)C(=O)CCl)cc1
not listed: [9] | [10]
inactive: all other assays above

Fc1ccc(C(OCCN2CCN(CCCc3ccccc3)CC2)c2ccc(F)cc2)cc1
active: [1] 4.47 µM | [8] 18.5 µM
inactive: [3]

O=C1NCN(c2ccccc2)C12CCN(CC1COc3ccccc3O1)CC2 (stereo unspecified)
not listed: [1] | [4] | [10]
inactive: all other assays above

CC(C)C(=O)Nc1ccc([N+](=O)[O-])c(C(F)(F)F)c1
active: [1] 14.1 µM

CN1C[C@H](CNC(=O)OCc2ccccc2)C[C@@H]2c3cccc4c3c(cn4C)C[C@H]21
active: [1] 11.2 µM
inactive: [2] | [3] | [7] | [8]

Cc1c(OCC(F)(F)F)ccnc1CS(=O)c1nc2ccccc2[nH]1 (stereo unspecified)
active: [1] 11.2 µM

CCC1(C2=NCCN2)Cc2ccccc2O1 (stereo unspecified)
not listed: [9] | [10]
inactive: all other assays above

Cc1cccc(C)c1NC1=NCCCS1
not listed: [4] | [9] | [10]
inactive: all other assays above

NCC1(CC(=O)O)CCCCC1
not listed: [4] | [9] | [10]
inactive: all other assays above

Nc1ccncc1
not listed: [9] | [10]
inactive: all other assays above

CCn1cc(C(=O)O)c(=O)c2ccc(C)nc21
inactive: [9] | [2] | [3]

COc1ccccc1N1CCNCC1
not listed: [10]
inactive: all other assays above

O=c1[nH]c2ccccc2n1C1CCN(CCCC(c2ccc(F)cc2)c2ccc(F)cc2)CC1
inactive: [3]
active: [1] 5.62 µM | [7] 16.5 µM

c1ccc(C2CC2)c(OCC2=NCCN2)c1
not listed: [9] | [10]
inactive: all other assays above

NCC(CC(=O)O)c1ccc(Cl)cc1 (stereo unspecified)
not listed: [4] | [9] | [10]
inactive: all other assays above

Cc1ncc(CNC(=O)N(CCCl)N=O)c(N)n1
not listed: [4] | [9] | [10]
inactive: all other assays above

CCCC(C)(COC(N)=O)COC(=O)NC(C)C (stereo unspecified)
not listed: [9]
inactive: all other assays above

NN=C(N)N
not listed: [4] | [9] | [10]
inactive: all other assays above

O=c1[nH]cc(F)c(=O)[nH]1
active: [1] 5.01 µM

CC(=O)[C@H]1CC[C@H]2[C@@H]3CC[C@H]4C[C@H](O)CC[C@]4(C)[C@H]3C(=O)C[C@]12C
not listed: [10]
inactive: all other assays above

Clc1cccc(N2CCNCC2)c1
inactive: [1] | [2] | [3]

NCC(O)c1ccc(O)cc1 (stereo unspecified)
not listed: [9]
inactive: all other assays above

O=c1c(O)c(-c2ccc(O)c(O)c2)oc2cc(O)cc(O)c12
active: [1] 2.82 µM | [4] 28.2 µM

CNCC(O)c1ccc(O)cc1 (stereo unspecified)
not listed: [4] | [9]
inactive: all other assays above
